Measurements from the supplement of paper PMC12636033.
± gives the standard deviation of the averaged measurements. In all, about 33,000 sequences were measured (“E-score (rank enrichment, -0.5 to 0.5)”: median about -0.0075, highest 2% from about 0.23 on). The sample as a whole holds a higher share of the highest values than the screen did.

System: WT Max(13-93) synthetic (M65Nle)
Assay: PBM 8-mer E-score (E-score (rank enrichment, -0.5 to 0.5)); higher = stronger preferential binding
Procedure: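 Protein binding microarray (universal PBM chip covering all 10-mers in fixed probe flanks) with chemically synthesized human Max(13-93) bHLH-LZ analogs (not full-length Max) bearing noncanonical residues (hArg, Tha, Aib, Nle at 65) and aromatic Cys staples. Read-out per 8-mer (and its reverse complement): E-score (rank-based enrichment, -0.5 to 0.5) and Z-score of median probe intensity.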

| Sequence | PBM 8-mer E-score |
| --- | --- |
| GCGTGTCA | 0.223 ± 0.019 |
| GTAGTGAC | -0.0549 ± 0.095 |
| TGTGTCAA | 0.254 ± 0.011 |
| CCCTGGCG | -0.198 ± 0.061 |
| CTTGTTGC | 0.124 ± 0.046 |
| GACCATGA | -0.0818 ± 0.059 |
| TCGTGAAA | -0.119 ± 0.14 |
| GTTGTTTA | 0.212 ± 0.071 |
| TCTAACAA | -0.0242 ± 0.029 |
| GACATGTA | 0.273 ± 0.035 |
| CGCACGCG | 0.167 ± 0.051 |
| ATATAAAC | 0.249 ± 0.1 |
| AAGACTCT | 0.0105 ± 0.12 |
| ACATACGC | 0.0685 ± 0.056 |
| TACATGAA | 0.11 ± 0.053 |
| AATATAGA | 0.277 ± 0.044 |
| CTGCTATC | -0.116 ± 0.021 |
| GAAGACAA | -0.00129 ± 0.039 |
| AGACACAG | -0.0614 ± 0.0067 |
| ACGTGGAG | 0.338 ± 0.049 |
| CCTTTTCA | 0.245 ± 0.15 |
| GAGATGCC | 0.078 ± 0.063 |
| ATAATTTA | 0.228 ± 0.014 |
| GCTACGTA | 0.0754 ± 0.075 |

| Sequence | PBM 8-mer E-score |
| --- | --- |
| AACGTGGA | 0.153 ± 0.036 |
| ATATATCC | 0.237 ± 0.064 |
| AAATATGA | 0.261 ± 0.023 |
| CCGTGGCG | -0.147 ± 0.07 |
| CCTTTTTA | 0.171 ± 0.029 |
| AATACGGT | -0.059 ± 0.026 |
| AACGAGAA | 0.242 ± 0.073 |
| CAGAACCA | -0.0491 ± 0.0095 |
| AAATACGT | 0.152 ± 0.043 |
| ACGTGACT | 0.282 ± 0.0038 |
| ACTCGTTA | -0.0291 ± 0.015 |
| AATTAGTA | 0.249 ± 0.075 |
| CCAACTCG | -0.00075 ± 0.037 |
| AAGTATAT | 0.0964 ± 0.13 |
| ATAACTAT | 0.143 ± 0.042 |
| CAACATGG | 0.171 ± 0.018 |
| AAGACAAT | 0.228 ± 0.075 |
| GGACTGAC | -0.163 ± 0.079 |
| TGTTTAAA | 0.252 ± 0.09 |
| CCCCCGCC | 0.0274 ± 0.11 |
| AATGAATG | 0.2671 ± 0.0011 |
| CAAAACGA | 0.0654 ± 0.066 |
| AAGCATGT | 0.277 ± 0.024 |
| TCATGTAA | 0.148 ± 0.0053 |

| Sequence | PBM 8-mer E-score |
| --- | --- |
| ACCACATC | 0.0678 ± 0.067 |
| ATCACGCC | 0.0823 ± 0.14 |
| CCTGGCCG | -0.194 ± 0.086 |
| AGATAATC | -0.146 ± 0.023 |
| TGCATGCA | 0.201 ± 0.039 |
| GCTCCTTA | -0.0526 ± 0.048 |
| ATAAAGTA | 0.18 ± 0.043 |
| ATCTTAGG | -0.0691 ± 0.031 |
| CCATGTAC | 0.0683 ± 0.0021 |
| ATGTGTCA | 0.175 ± 0.069 |
| AATTACAA | 0.251 ± 0.026 |
| CATGTGTC | 0.216 ± 0.053 |
| AAGCGTAG | -0.0452 ± 0.033 |
| CAGGGTAC | -0.008 ± 0.013 |
| AATCACCT | 0.115 ± 0.11 |
| GCGTGTGA | 0.201 ± 0.034 |
| CACCCGAG | -0.19 ± 0.056 |
| AAAAGCAA | 0.066 ± 0.13 |
| CAACCGGC | -0.263 ± 0.061 |
| ACGTTATA | 0.241 ± 0.038 |
| CCATATAA | 0.174 ± 0.02 |
| AGTACACA | 0.163 ± 0.09 |
| CACATATG | 0.185 ± 0.029 |
| TCATGCAA | 0.174 ± 0.02 |

| Sequence | PBM 8-mer E-score |
| --- | --- |
| GCAGAAAC | 0.0456 ± 0.087 |
| CAATGCGC | 0.0235 ± 0.012 |
| AGGCTAGG | 0.0514 ± 0.046 |
| AGTATAAT | 0.259 ± 0.07 |
| ACGCACAA | 0.0902 ± 0.052 |
| ACATGCAG | 0.126 ± 0.044 |
| CTGCGTGC | -0.0949 ± 0.0091 |
| GATTCCAC | -0.0239 ± 0.16 |
| GACGAGTA | 0.0201 ± 0.095 |
| GTATATGA | 0.266 ± 0.019 |
| CGTACACA | 0.15 ± 0.012 |
| CTTATGAA | 0.0318 ± 0.11 |
| GCCCGGAC | -0.319 ± 0.01 |
| GACAATAC | 0.202 ± 0.02 |
| TAAGACAA | 0.26 ± 0.04 |
| GAGAAATA | 0.0631 ± 0.15 |
| ACGTGAAC | 0.0244 ± 0.025 |
| AACGTGCC | 0.0848 ± 0.0026 |
| AATCATCT | -0.0255 ± 0.056 |
| CCTCAACG | -0.187 ± 0.062 |
| AGCGTGTA | 0.11 ± 0.018 |
| ATGCTTTA | 0.277 ± 0.0049 |
| CTGGATAA | -0.0145 ± 0.043 |
| AATAATGT | 0.173 ± 0.097 |

| Sequence | PBM 8-mer E-score |
| --- | --- |
| CCACATGG | 0.366 ± 0.0054 |
| CAAATCAC | 0.0214 ± 0.064 |
| TTGAAAAA | 0.234 ± 0.043 |
| ATGCGCAA | 0.1417 ± 0.00042 |
| ACGCATCC | 0.00574 ± 0.012 |
| AATTATCG | 0.132 ± 0.064 |
| ACATGGTG | 0.233 ± 0.045 |
| AGACGTAG | 0.0572 ± 0.041 |
| CACACGTA | 0.0918 ± 0.056 |
| GGTGTAAC | -0.0257 ± 0.043 |
| TAAACACA | 0.182 ± 0.021 |
| CTTTGTTC | 0.0437 ± 0.024 |
| CACATGTC | 0.186 ± 0.026 |
| ATGCCGCC | -0.15 ± 0.1 |
| CCTGGCCC | -0.288 ± 0.052 |
| AAGTGTCA | 0.0618 ± 0.14 |
| CGTGGCAC | 0.251 ± 0.063 |
| ACCTCCCA | 0.00978 ± 0.14 |
| GAATGTGA | 0.0246 ± 0.0085 |
| ATCTTTTG | 0.00161 ± 0.044 |
| CTGATCCC | -0.00057 ± 0.1 |
| CTTTCTAA | 0.0817 ± 0.047 |
| GTATCGAA | -0.0312 ± 0.052 |
